This experiment deals with D(2) dopamine receptor (Homo sapiens) (UniProt P14416). Put plainly: Dopamine D2 receptor (DRD2) small molecule antagonists, cell-based qHTS assay (AID 1963595). In a few lines: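 HEK293 cells stably expressing DRD2 were preincubated with 0.1 mM Ro20-1724, then with compound for 10 min at room temperature. Cells were stimulated with 200 nM NKH477 plus 12 nM quinpirole for 30 min, and cAMP was read by HTRF.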
(In general: Quantitative high-throughput screening tests each substance at several concentrations.)

Where “and” joins values, the source holds several entries; their conditions need not be identical. Equal values may be shown once. Inconclusive results are not listed. A call without a number means that no potency is given here. Some compounds were tested as several samples or in several runs, with calls that do not always agree. Calls of active or inactive are those of the source. The call rests on the fitted dose curve; in most records, active means well fitted inhibition curve with a large enough effect in the signal ratio in the repeat runs, with a control signal flat; inconclusive means weak or mixed curves, or effect the other way; inactive means flat fitted curve, though single readings scatter; the % refers to the signal ratio.

The text below walks through data of PubChem BioAssay (Tox21).
Potency means the concentration at half of the fitted maximal effect.

Chain of D(2) dopamine receptor (Homo sapiens) (P14416 whole entry, looked up): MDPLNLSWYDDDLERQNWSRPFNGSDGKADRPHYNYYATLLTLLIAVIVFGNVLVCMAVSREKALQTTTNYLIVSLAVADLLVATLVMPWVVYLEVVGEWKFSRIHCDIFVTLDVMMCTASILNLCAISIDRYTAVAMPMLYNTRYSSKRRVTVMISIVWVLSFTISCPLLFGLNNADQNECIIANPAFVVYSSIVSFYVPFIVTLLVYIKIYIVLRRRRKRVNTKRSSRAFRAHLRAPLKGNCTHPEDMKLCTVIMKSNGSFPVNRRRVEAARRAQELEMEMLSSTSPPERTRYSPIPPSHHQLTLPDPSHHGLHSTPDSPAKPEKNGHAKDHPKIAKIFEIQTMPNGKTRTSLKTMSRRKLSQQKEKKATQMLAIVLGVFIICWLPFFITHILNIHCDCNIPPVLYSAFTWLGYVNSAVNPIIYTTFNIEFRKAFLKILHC

Consider `CCCCCCCCCCCCC(=O)O`, for which the Potency entry is “inactive”.
Consider `CC(C#N)(CCC(=O)O)N=NC(C)(C#N)CCC(=O)O` (stereo unspecified), for which the Potency result is “inactive”.
`Cc1ncsc1CCO`: the Potency result is “inactive”.
As to `O=[Si]=O`, the Potency result is “inactive”.
On to `Nc1cccc2c1CN(C1CCC(=O)NC1=O)C2=O` (stereo unspecified), for which the Potency result is “inactive”.
As to `C=CCCCCCCCCCCCC`, the Potency entry was “inactive”.
Take `NNc1nncc2ccccc12`: the Potency result was “inactive and 10.3 µM (active)”.
As to `CC(C)(C)C(=O)OCOC(=O)C1N2C(=O)CC2S(=O)(=O)C1(C)C` (stereo unspecified), the Potency result is “inactive”.
On to `CCCCN(CCCC)CCCCCCN(CCCC)CCCC`, for which the Potency entry is “inactive”.
Consider `CN(C)c1cc(NC(=O)CNC(C)(C)C)c(O)c2c1C[C@H]1C[C@H]3[C@H](N(C)C)C(=O)C(C(N)=O)=C(O)[C@@]3(O)C(=O)C1=C2O`, for which the Potency entry was “inactive”.
Regarding `C=COCCOCCOCCOC=C`, the Potency entry was “inactive”.
With `CCCc1ccccc1`, the Potency result was “inactive”.
For the compound `CC1CCC(C(C)(C)O)CC1` (stereo unspecified), the Potency result is “inactive”.
Next, `O=c1[nH][nH]c(=O)c2cc([N+](=O)[O-])ccc12`: “inactive”; `C1CN(CCOCCN2CCOCC2)CCO1`: “inactive”.
For `CC(C)CCCCCOC(=O)CCS` the value was “inactive”; for `O=C(O)CCc1ccccc1`, “inactive”; for `CCOC(=O)c1ccc(OCCN2C[C@H](O)[C@@H](O)[C@H](O)[C@H]2CO)cc1`, “inactive”.
As to `CCC(C)(C)CC`, the Potency entry is “inactive”.
As for `CCOc1ncc(F)c(=O)[nH]1`, the Potency entry was “inactive”.
`[O]=[Zr]`: the Potency entry was “inactive”.
For `NC(=O)Nc1ccccc1` the value was “inactive”.
Consider `CCN1C(=O)c2ccccc2C1Nc1ccc(OCCN2CCCCC2)cc1` (stereo unspecified), for which the Potency entry is “inactive”.
For `NCCNCCO` the value was “inactive”; for `CC(=O)CC(C)=O`, “inactive”; for `O=[N+]([O-])c1ccc(Oc2ccc([N+](=O)[O-])cc2)cc1`, “inactive”.
Consider `CCC(C)C1CCCCC1=O` (stereo unspecified), for which the Potency result was “inactive”.
Consider `CCCC(C)CO` (stereo unspecified), for which the Potency result was “inactive”.
As to `Oc1cc(O)c2c(c1)O[C@H](c1ccc(O)c(O)c1)[C@H](O)C2`, the Potency entry is “inactive”.
In the case of `CCOC(OCC)OCC`, the Potency entry was “inactive”.
On to `CCCCCCCOC(C)=O`, for which the Potency result was “inactive”.
As to `Cc1ccc2c(ccc3ccccc32)c1`, the Potency entry was “inactive”.
Next, `CCCCC(CC)C(=O)OCCOCCOCCOC(=O)C(CC)CCCC` (stereo unspecified): “inactive”; `Nc1cc([N+](=O)[O-])ccc1O`: “inactive”; `Clc1nc(Cl)c(Cl)c(Cl)c1Cl`: “inactive”.
On to `COC(=O)/C=C(/C)N`, for which the Potency entry was “inactive”.
Next, `CCC(=O)CC`: “inactive”.
As to `CCCCOC(O)CC` (stereo unspecified), the Potency entry was “inactive”.
Turning to `CC(=O)N(CC(O)CO)c1c(I)c(C(=O)NCC(O)CO)c(I)c(C(=O)NCC(O)CO)c1I` (stereo unspecified), the Potency entry is “inactive”.
Regarding `Cc1ccc(C(C)c2ccc(C)c(C)c2)cc1C`, the Potency result is “inactive”.
Consider `CSc1ccc(C(=O)c2[nH]c(=O)[nH]c2C)cc1`, for which the Potency entry was “inactive”.
On to `Cc1ccccc1C(N)=O`, for which the Potency result is “inactive”.
Consider `CC(=O)c1cc(C)oc1C`, for which the Potency result is “inactive”.
Next, `CCCCCCCCSCCO`: “inactive”; `COC(=O)c1ccccc1C(=O)O`: “inactive”.
For `Cn1c(=O)c2[nH]c(Br)nc2n(C)c1=O` the value was “inactive”; for `C=CCn1cc[n+](C)c1`, “inactive”.
As for `O=C(NCN1CCOCC1)c1cnccn1`, the Potency result was “inactive”.
Regarding `NCCNCCN`, the Potency result was “inactive”.
For the compound `CC(C)=CCC/C(C)=C/C(=O)O`, the Potency entry was “inactive”.
For `CCCCCCS`, the Potency entry was “inactive”.
For `CCCC(C)CCC(C)=O` (stereo unspecified) the value was “inactive”.
Take `C/C(=C1\CCOC(=O)S1)N(C=O)Cc1cnc(C)nc1N`: the Potency entry is “inactive”.
Regarding `ON=C1CCCCC1`, the Potency entry was “inactive”.
For `CCCCCCC(C)(C)C(=O)O`, the Potency entry is “inactive”.
Turning to `O=S(=O)(O)c1ccc2cc(O)c(S(=O)(=O)O)cc2c1`, the Potency entry is “inactive”.
For the compound `CCCc1ccc(O)cc1`, the Potency result is “inactive”.
Take `CC(C)(CC(=O)O)C(=O)O`: the Potency result is “inactive”.
With `Cc1ccc(NC(=O)N(C)C)cc1NC(=O)N(C)C`, the Potency result is “inactive”.
Consider `C=CC(O)CCCCC` (stereo unspecified), for which the Potency result is “inactive”.
Turning to `Cc1ccc(N(C)C)cc1`, the Potency result is “inactive”.
With `CC1(C)[C@H]2CC[C@]1(C)[C@H](O)C2`, the Potency entry was “inactive”.
Turning to `C=CC(=O)OCCN(CC)CC`, the Potency entry was “inactive”.
For `CC(C)(C)OCC1CO1` (stereo unspecified), the Potency entry was “inactive”.
For `CC(C)c1cc2c(cc1S(=O)(=O)O)[C@@]1(C)CCC[C@@](C)(C(=O)O)[C@@H]1CC2`, the Potency entry was “inactive”.
For `NC(=S)N/N=C/c1cccnc1`, the Potency result was “inactive”.
As to `CC(C)C(=O)OC(=O)C(C)C`, the Potency result was “inactive”.
Next, `CCN(CC)CC(=O)OCC(=O)[C@@]1(O)CC[C@H]2[C@@H]3CCC4=CC(=O)CC[C@]4(C)[C@H]3[C@@H](O)C[C@@]21C`: “inactive”.
Take `CCOC(=O)NCCC[Si](OCC)(OCC)OCC`: the Potency result was “inactive”.
Take `C1CCC(SSC2CCCCC2)CC1`: the Potency entry is “inactive”.
As for `C1CCSC1`, the Potency entry is “inactive”.
As to `OC/C=C/CO`, the Potency entry was “inactive”.
For the compound `CCCCCC(CC)OC(=O)CCCOc1ccc(Cl)cc1Cl` (stereo unspecified), the Potency result is “inactive”.
Turning to `CC(=O)N1C[C@H](O)C[C@H]1C(=O)O`, the Potency entry was “inactive”.
With `C[Si](C)O[Si](C)C`, the Potency result is “inactive”.
In the case of `CCCCOC(=O)CCCCCCCC(=O)OCCCC`, the Potency result is “inactive”.
`CC(C)(O)Cc1ccccc1`: the Potency result was “inactive”.
Next, `NC(=O)NC1N=C([O][Al])NC1=O` (stereo unspecified): “inactive”.
Regarding `CC(O)C(C)O` (stereo unspecified), the Potency entry is “inactive”.
Turning to `O=c1[nH]c2ccccc2c(=O)n1CCCl`, the Potency entry was “inactive”.
Turning to `O=C(C(=O)c1ccccc1)c1ccccc1`, the Potency result was “inactive”.
As for `CO[C@@]1(NC(=O)C(C(=O)O)c2ccc(O)cc2)C(=O)N2C(C(=O)O)=C(CSc3nnnn3C)CO[C@@H]21` (stereo partly specified), the Potency entry was “inactive”.
Next, `FC(F)(F)c1ccccc1-n1ccnc1`: “inactive”; `CC(C)=CCCC(C)CCOC(=O)C(C)C` (stereo unspecified): “inactive”; `C#CC(O)CCC` (stereo unspecified): “inactive”.
For the compound `O=C(OC(=O)c1ccccc1)c1ccccc1`, the Potency entry is “inactive”.
For `CCc1ccc(Br)cc1`, the Potency result is “inactive”.
Turning to `CC(C)(c1ccccc1)c1ccc(Nc2ccc(C(C)(C)c3ccccc3)cc2)cc1`, the Potency entry is “inactive”.
On to `CC(=O)/C=C/c1ccco1`, for which the Potency entry was “inactive”.
Consider `FC(F)(F)C(Cl)Br` (stereo unspecified), for which the Potency entry was “inactive”.
Turning to `CC(C)COC(=O)c1ccccc1O`, the Potency entry is “inactive”.
For the compound `OC[C@H]1O[C@H](O[C@H]2O[C@H](CO)[C@@H](O)[C@H](O)[C@H]2O)[C@H](O)[C@@H](O)[C@@H]1O`, the Potency entry is “inactive”.
`CCCCCCc1ccc(-c2ccc(C#N)cc2)cc1`: the Potency result was “inactive”.
Next, `N[C@@H](CCC(=O)Nc1ccc([N+](=O)[O-])cc1)C(=O)O`: “inactive”; `CC(=O)CC(N)=O`: “inactive”.
Next, `C=CC(=O)CCCCC`: “inactive”.
For `CC(C)(C)NCCO` the value was “inactive”.
As for `O=S(=O)(O)CC(O)CCl` (stereo unspecified), the Potency entry was “inactive”.
In the case of `CCCC[O][Al]([O]CCCC)[O]CCCC`, the Potency entry was “inactive”.
For the compound `c1ccc(CNCc2ccccc2)cc1`, the Potency entry is “inactive”.
`O=C1CCN(c2ccccc2)N1`: the Potency result is “inactive”.
